# From PMC9911399, “Two distinct binding modes provide the RNA-binding protein RbFox with extraordinary sequence specificity”
# Residue numbers refer to the chain shown, from its start. Whole data set: some 16,000 sequences, median “ka relative to ugcaugu” near 0.0091, cut for the highest 2% near 0.032. What follows is part of a selection rich in the highest values, with near analogues and random picks from the rest.
# T1: RBFOX1 RRM (Homo sapiens, UniProt Q9NWB1 109-208)
# T1 sequence: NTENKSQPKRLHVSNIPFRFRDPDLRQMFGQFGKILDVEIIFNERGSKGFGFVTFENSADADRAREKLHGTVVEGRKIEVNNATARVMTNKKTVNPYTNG
# B1: AACCACA (DNA:RNA)
# RNA: GGGAGACCGGAAUUCAGAUUGUCCAACCACAUUAAAUCCCGUCGUAGCCACCA
# DNA 1: CAATCTGAATTCCGGTCTCCC
# DNA 2: TGGTGGCTACGACGGGATT
# B2: ACAUAGU (DNA:RNA)
# RNA: B1 RNA with A26C, C27A, C28U, C30G, A31U
# DNA 1: CAATCTGAATTCCGGTCTCCC
# DNA 2: TGGTGGCTACGACGGGATT
# B3: CGCCAUA (DNA:RNA)
# RNA: B1 RNA with A25C, A26G, C30U
# DNA 1: CAATCTGAATTCCGGTCTCCC
# DNA 2: TGGTGGCTACGACGGGATT
# B4: AUUUUUA (DNA:RNA)
# RNA: B1 RNA with A26U, C27U, C28U, A29U, C30U
# DNA 1: CAATCTGAATTCCGGTCTCCC
# DNA 2: TGGTGGCTACGACGGGATT
# B5: UGUUCCG (DNA:RNA)
# RNA: B1 RNA with A25U, A26G, C27U, C28U, A29C, A31G
# DNA 1: CAATCTGAATTCCGGTCTCCC
# DNA 2: TGGTGGCTACGACGGGATT
# B6: UCGUCCG (DNA:RNA)
# RNA: B1 RNA with A25U, A26C, C27G, C28U, A29C, A31G
# DNA 1: CAATCTGAATTCCGGTCTCCC
# DNA 2: TGGTGGCTACGACGGGATT
# B7: GCACGAA (DNA:RNA)
# RNA: B1 RNA with A25G, A26C, C27A, A29G, C30A
# DNA 1: CAATCTGAATTCCGGTCTCCC
# DNA 2: TGGTGGCTACGACGGGATT
# B8: GCACGAU (DNA:RNA)
# RNA: B1 RNA with A25G, A26C, C27A, A29G, C30A, A31U
# DNA 1: CAATCTGAATTCCGGTCTCCC
# DNA 2: TGGTGGCTACGACGGGATT
# B9: CCGCACG (DNA:RNA)
# RNA: B1 RNA with A25C, A26C, C27G, A31G
# DNA 1: CAATCTGAATTCCGGTCTCCC
# DNA 2: TGGTGGCTACGACGGGATT
# B10: UCGCACC (DNA:RNA)
# RNA: B1 RNA with A25U, A26C, C27G, A31C
# DNA 1: CAATCTGAATTCCGGTCTCCC
# DNA 2: TGGTGGCTACGACGGGATT
# B11: GCACGAG (DNA:RNA)
# RNA: B1 RNA with A25G, A26C, C27A, A29G, C30A, A31G
# DNA 1: CAATCTGAATTCCGGTCTCCC
# DNA 2: TGGTGGCTACGACGGGATT
# B12: UCGCACG (DNA:RNA)
# RNA: B1 RNA with A25U, A26C, C27G, A31G
# DNA 1: CAATCTGAATTCCGGTCTCCC
# DNA 2: TGGTGGCTACGACGGGATT
# B13: GCACGUG (DNA:RNA)
# RNA: B1 RNA with A25G, A26C, C27A, A29G, C30U, A31G
# DNA 1: CAATCTGAATTCCGGTCTCCC
# DNA 2: TGGTGGCTACGACGGGATT
# B14: ACGCACG (DNA:RNA)
# RNA: B1 RNA with A26C, C27G, A31G
# DNA 1: CAATCTGAATTCCGGTCTCCC
# DNA 2: TGGTGGCTACGACGGGATT
# B15: GCACACG (DNA:RNA)
# RNA: B1 RNA with A25G, A26C, C27A, A31G
# DNA 1: CAATCTGAATTCCGGTCTCCC
# DNA 2: TGGTGGCTACGACGGGATT
# B16: CGCACCG (DNA:RNA)
# RNA: B1 RNA with A25C, A26G, C28A, A29C, A31G
# DNA 1: CAATCTGAATTCCGGTCTCCC
# DNA 2: TGGTGGCTACGACGGGATT
# B17: GCACGUA (DNA:RNA)
# RNA: B1 RNA with A25G, A26C, C27A, A29G, C30U
# DNA 1: CAATCTGAATTCCGGTCTCCC
# DNA 2: TGGTGGCTACGACGGGATT
# Target: T1, RBFOX1 RRM
# Test: EMSA; HiTS-Eq, 1 nM pool, 10 min; buffer printed only for the single-RNA assays: 10 mM Tris pH 7.5, 150 mM NaCl, 3.4 mM EDTA, 0.001% NP-40, 30 C
# Conditions: tags: His6 N-terminal (pET28a); label: 5' 32P
# Procedure, shortened: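 These values rest on relative association constants, computed from read-count changes of each RNA species versus the control reaction and normalised to the cognate motif. Reads came from free RNA recovered by 8% native PAGE after purified RbFox RRM (wild type or mutant) at increasing concentrations was equilibrated for 10 min in 50 µL with 1 nM of a 5′-radiolabelled pool with 7 randomized nucleotides and DNA-annealed flanks.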
row,Binder,binding signal
1,B1,0.00121 KA relative to UGCAUGU
2,B2,0.00187 KA relative to UGCAUGU
3,B3,0.00265 KA relative to UGCAUGU
4,B4,0.00169 KA relative to UGCAUGU
5,B5,0.0186 KA relative to UGCAUGU
6,B6,0.016 KA relative to UGCAUGU
7,B7,0.0197 KA relative to UGCAUGU
8,B8,0.0227 KA relative to UGCAUGU
9,B9,0.0481 KA relative to UGCAUGU
10,B10,0.0108 KA relative to UGCAUGU
11,B11,0.0362 KA relative to UGCAUGU
12,B12,0.0586 KA relative to UGCAUGU
13,B13,0.0821 KA relative to UGCAUGU
14,B14,0.0314 KA relative to UGCAUGU
15,B15,0.00843 KA relative to UGCAUGU
16,B16,0.00744 KA relative to UGCAUGU
17,B17,0.0281 KA relative to UGCAUGU
